This note sets out measurements from PubChem BioAssay.

Several values for one entry are separate records, joined by “and”; a condition that tells them apart may be missing. Equal entries are not always repeated. For some of these results: Measured potencies and affinities stand elsewhere. Where a structure was tested more than once in an assay, its records may differ in their call. Activity calls are given as the source filed them.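 Rule for the calls, unless noted: active = thallium flux through the channel raised or lowered by more than 3 SD from vehicle-only wells, actives on both sides; inactive = the rest.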

The test system of assay [1] is Neuropilin-2 / VEGF-C interaction (human). In words: small molecules blocking Neuropilin-2/VEGF-C interaction – biochemical, microplate binding format, z-score (AID 743281; call rule not given here). Particulars: microplate NRP2/VEGF-C binding assay; stronger effect = lower value.
The nature of assay [2]: modulation of C. elegans fzo-1 (AID 1259413; call rule not given here;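 note: fzo-1 mutant C. elegans worms in liquid wells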). Particulars: C. elegans fzo-1 modulator screen, mean read-out; stronger effect = higher value.
The nature of assay [3]: galactose survival enhancers in mitochondrial complex I cybrids – cell-based, galactose medium, ATP luminescence, primary screen (AID 1645843;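 active = z-score of at least 1.8 in each of two replicates, scored against plate mean and spread of sample wells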;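 note: positive z means more ATP and so rescue of galactose-driven cybrid death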). The following applies: complex I mutant cybrid cells, 72 h, stronger effect = higher value.
The next assay deals with F380Y/beta1. In words: BK channel mutant inhibitors and activators – cell-based, U2OS BacMam, thallium flux, beta subunits, selectivity assay, profiling panel (AID 1259406).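 Note: initial slope of Thallos dye fluorescence rise after thallium is added; log ratio against the mean of 0.3% DMSO vehicle wells on the same plate.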 Particulars: U2OS BacMam BK variants, at 30 µM.
The subject of the next assay is F380Y/beta2Delta. Described as above. The following applies: U2OS BacMam BK variants, at 30 µM.
The test system of the next assay is F380Y/beta4. The assay is described as above. Particulars: U2OS BacMam BK variants, at 30 µM.
Assay [4] deals with Calcium-activated potassium channel subunit alpha-1 (Homo sapiens) + Leucine-rich repeat-containing protein 26 (Homo sapiens) (UniProt Q12791+Q2I0M4). The description is as above. The following applies: U2OS BacMam BK variants, F380Y/Slo1WT/gamma1, at 30 µM.
The subject of another assay is R275C. The assay is described as above. Particulars: U2OS BacMam BK variants, at 30 µM.
The subject of the next assay is R275C/beta1. The assay is described as above. The following applies: U2OS BacMam BK variants, at 30 µM.
The test system of the next assay is R275C/beta2Delta. The description is as above. Particulars: U2OS BacMam BK variants, at 30 µM.
The subject of the next assay is R275C/beta4. Described as above. Particulars: U2OS BacMam BK variants, at 30 µM.
The subject of the next assay is R275C/Slo1WT/beta2. The assay is described as above. Particulars: U2OS BacMam BK variants, at 30 µM.
Assay [5] can be described thus: compounds altering viability of human ES cells (AID 493140; call rule not given here;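 note: cells exposed to compounds for four days before counting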). Particulars: human embryonic stem cell survival screen; stronger effect = higher value.
Assay [6] is described as follows: blockers of polyQ-driven CASP3 activation – cell-based (AID 1583). Particulars: polyglutamine-induced caspase-3 activation, cell assay; stronger effect = higher value;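 tested at 10 µM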.
Assay [7] is described as follows: yeast 75Q aggregation reduction – 75Q-TubU reporter (AID 1593). The following applies: Yeast 75Q polyglutamine aggregation reporter.
Assay [8] in a line: restoration of touch response, mutant HTT neurons – whole organism, C. elegans mechanosensory neurons, N-terminal huntingtin (AID 1599). The following applies: C. elegans polyQ-huntingtin mechanosensory neurons, stronger effect = higher value.
Assay [9] can be described thus: blockers of cytochrome c efflux from mitochondria – biochemical, purified mitochondria (AID 1603).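 Note: mouse liver mitochondria challenged with calcium chloride; signal normalized to the plate average as 100%.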 Particulars: stronger effect = lower value.
Assay [10] is described as follows: polyglutamine aggregate formation blockers (AID 1604). The following applies: polyglutamine-induced protein aggregation inhibition assay; stronger effect = higher value; tested at 2.5 µM.
Assay [11] in a line: glutamate transport activators, MN-1 cells, MN-1 cell line (AID 1612).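 Note: tested at 1 µM final; 0% = mean of DMSO vehicle wells on each plate; positive means more glutamate uptake than control and negative means less.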 Particulars: MN-1 motor neuron cells, stronger effect = higher value.
A short description of assay [12]: 75Q-TubH aggregate inhibition, S. cerevisiae, yeast (AID 1616). Particulars: S. cerevisiae 75Q-TubH polyglutamine aggregation suppression; stronger effect = higher value.

Calcium-activated potassium channel subunit alpha-1 (Homo sapiens) + Leucine-rich repeat-containing protein 26 (Homo sapiens), sequence (Q2I0M4 whole entry, looked up, one chain of several): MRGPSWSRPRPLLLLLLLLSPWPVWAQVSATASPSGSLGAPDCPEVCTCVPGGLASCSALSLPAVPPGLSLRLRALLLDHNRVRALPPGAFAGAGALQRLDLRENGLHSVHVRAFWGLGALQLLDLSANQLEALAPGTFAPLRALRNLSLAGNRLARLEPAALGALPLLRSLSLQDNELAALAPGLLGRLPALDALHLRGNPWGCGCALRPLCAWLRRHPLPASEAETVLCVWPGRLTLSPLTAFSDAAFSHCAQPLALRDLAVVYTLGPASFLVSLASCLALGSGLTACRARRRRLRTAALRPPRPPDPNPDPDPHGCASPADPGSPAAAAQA

For the compound `Cc1onc(-c2ccccc2)c1-c1ccc(S(N)(=O)=O)cc1`, the figures for the z-score in [1] and in [3] were 0.865 (inactive) and -0.505 (inactive), respectively. In addition, the mean signal in assay [2] was 275 (inactive). Moreover, the log fold change Tl+ flux is 0.0307 (inactive) with F380Y/beta1; 0.0548 (inactive) with F380Y/beta2Delta; 0.0618 (inactive) in the assay on F380Y/beta4; 0.00659 (inactive) in [4]; 0.0179 (inactive) with R275C; 0.0767 (inactive) in the assay with R275C/beta1. In addition, the log fold change Tl+ flux is 0.0842 (inactive) with R275C/beta2Delta, 0.0327 (inactive) with R275C/beta4 and -0.0445 (inactive) in the assay on R275C/Slo1WT/beta2.

As to `CC1=C(C(=O)O)N2C(=O)[C@@H](NC(=O)[C@H](N)c3ccccc3)[C@H]2SC1`, the survival in assay [5] was 10.4 (inactive). For the same compound, the result in [1] was inactive. In addition, the mean signal in assay [2] is 265 (inactive). The log fold change Tl+ flux in the assay on F380Y/beta1 is -0.0395 (inactive); with F380Y/beta2Delta, -0.0767 (inactive); in the assay with F380Y/beta4, -0.0677 (inactive); in assay [4], -0.0298 (inactive); in the assay on R275C it was -0.0778 (inactive); with R275C/beta1, -0.0268 (inactive). Also, the figures for the log fold change Tl+ flux with R275C/beta2Delta, with R275C/beta4 and in the assay with R275C/Slo1WT/beta2 were -0.026 (inactive), -0.0153 (inactive) and -0.0484 (inactive), respectively.

On to `Cc1cccc(CN2CCN(C(c3ccccc3)c3ccc(Cl)cc3)CC2)c1` (stereo not given), for which the inhibition in assay [6] was determined as 7.71%. This compound also showed a score in [7] of 1.9. The rescue above control in [8] came out at 1.73. Besides, the cytochrome c release ratio in [9] came out at 0.33. For the same compound, the inhibition of aggregation in assay [10] was found to be 63.4%. In addition, the glutamate uptake change in assay [11] turned out to be 17.6%. In addition, the aggregation suppression score in assay [12] was 1.86. Moreover, the survival in assay [5] was 3.33 (inactive). Besides, in assay [2], the mean signal was 222 (inactive). For the same compound, in assay [3], the z-score is -1.5 (inactive). In addition, the log fold change Tl+ flux in the assay on F380Y/beta1 is -0.208 (active); in the assay on F380Y/beta2Delta it was 0.0401 (inactive); with F380Y/beta4, -0.141 (active); in [4] it was -0.0345 (inactive); with R275C, 0.00971 (inactive); in the assay with R275C/beta1, -0.0498 (inactive). Also, the log fold change Tl+ flux in the assay with R275C/beta2Delta is 0.0052 (inactive); in the assay on R275C/beta4, -0.091 (inactive); in the assay with R275C/Slo1WT/beta2, -0.00698 (inactive).

Turning to `CC(C)(C)NC[C@H](O)COc1nsnc1N1CCOCC1`, the survival in assay [5] is 4.17 (inactive). The mean signal in assay [2] was 275 (inactive). The z-score in [3] is 0.57 (inactive) and -0.2 (inactive) and 0.33 (inactive). The log fold change Tl+ flux with F380Y/beta1 is -0.0365 (inactive); in the assay with F380Y/beta2Delta, 0.019 (inactive); in the assay with F380Y/beta4 it was 0.0021 (inactive); in [4], 0.00124 (inactive); in the assay on R275C, -0.000858 (inactive); in the assay with R275C/beta1, -0.0605 (inactive). In addition, the results for the log fold change Tl+ flux with R275C/beta2Delta, in the assay with R275C/beta4 and in the assay with R275C/Slo1WT/beta2 were -0.0488 (inactive), -0.0714 (inactive) and -0.0819 (inactive), respectively.

Consider `CN(C)c1ccc(O)c2c1C[C@H]1C[C@H]3[C@H](N(C)C)C(=O)C(C(N)=O)=C(O)[C@@]3(O)C(=O)C1=C2O`, for which the inhibition in assay [6] was -8.86%. The same compound registered a score in [7] of 0.98. This compound also had a rescue above control in assay [8] of 0. For the same compound, the cytochrome c release ratio in assay [9] came to 0.25. The same compound returned an inhibition of aggregation in assay [10] of 88.9%. The glutamate uptake change in assay [11] was 5.89%. The compound further had an aggregation suppression score in assay [12] of 0.425. Moreover, the survival in [5] was 9.58 (inactive). For the same compound, the z-score in assay [3] is -1.26 (inactive) and 2.96 (active). Also, the log fold change Tl+ flux is 0.00506 (inactive) in the assay on F380Y/beta1; 0.045 (inactive) with F380Y/beta2Delta; 0.0112 (inactive) in the assay with F380Y/beta4; 0.0283 (inactive) in assay [4]; -0.0348 (inactive) with R275C; -0.00562 (inactive) in the assay on R275C/beta1. For the same compound, the log fold change Tl+ flux was -0.0532 (inactive) in the assay on R275C/beta2Delta, -0.0291 (inactive) with R275C/beta4 and -0.0415 (inactive) in the assay on R275C/Slo1WT/beta2.

Turning to `COc1ccc2cc(CCC(C)=O)ccc2c1`, the inhibition in assay [6] worked out at 10.1%. In assay [7], this compound gave a score of 0.11. In addition, in assay [9], the cytochrome c release ratio is 0.7. Besides, in assay [10], the inhibition of aggregation is 91.3%. The glutamate uptake change in assay [11] stood at 13.8%. In assay [12], this compound returned an aggregation suppression score of 0.329. The survival in assay [5] was 4.83 (inactive). For the same compound, the mean signal in [2] is 213 (inactive). In addition, the z-score in assay [3] is 0.395 (inactive) and 0.51 (inactive). In addition, the log fold change Tl+ flux in the assay with F380Y/beta1 was -0.0534 (inactive); with F380Y/beta2Delta, -0.0818 (active); in the assay with F380Y/beta4, -0.162 (active); in assay [4] it was -0.0634 (inactive); in the assay on R275C, -0.0871 (active); in the assay on R275C/beta1, -0.284 (active). Moreover, the log fold change Tl+ flux with R275C/beta2Delta was -0.233 (active); in the assay on R275C/beta4, -0.216 (active); in the assay with R275C/Slo1WT/beta2, -0.0751 (inactive).

Consider `CC(=O)[C@H]1CC[C@H]2[C@@H]3C[C@H](C)C4=CC(=O)CC[C@]4(C)[C@H]3[C@@H](O)C[C@]12C`, for which the survival in assay [5] is 6.42 (inactive). The mean signal in [2] is 277 (inactive). Moreover, the z-score in assay [3] was -0.825 (inactive). Besides, the log fold change Tl+ flux with F380Y/beta1 is -0.00433 (inactive); with F380Y/beta2Delta, -0.0669 (inactive); with F380Y/beta4, -0.0204 (inactive); in assay [4], -0.019 (inactive); with R275C, -0.0356 (inactive); in the assay with R275C/beta1 it was 0.0813 (inactive). In addition, the log fold change Tl+ flux is 0.0373 (inactive) with R275C/beta2Delta, -0.0699 (inactive) with R275C/beta4 and -0.105 (inactive) in the assay on R275C/Slo1WT/beta2.

In the case of `C[C@]12C=CC(=O)C=C1CC[C@@H]1[C@@H]2C(=O)C[C@@]2(C)[C@H]1CC[C@]2(O)C(=O)CO`, the survival in [5] is 15.9 (inactive). The z-score in assay [3] is 0.315 (inactive) and 0.45 (inactive). For the same compound, the log fold change Tl+ flux in the assay with F380Y/beta1 is 0.00863 (inactive); in the assay on F380Y/beta2Delta, 0.0137 (inactive); in the assay on F380Y/beta4, 0.000343 (inactive); in [4] it was -0.00874 (inactive); in the assay with R275C, -0.0236 (inactive); in the assay on R275C/beta1 it was -0.0318 (inactive). The values for the log fold change Tl+ flux with R275C/beta2Delta, with R275C/beta4 and with R275C/Slo1WT/beta2 were 0.028 (inactive), -0.00291 (inactive) and -0.00226 (inactive), respectively.

For the compound `CC[C@H](C)C(=O)O[C@H]1C[C@H](O)C=C2C=C[C@H](C)[C@H](CC[C@@H](O)C[C@@H](O)CC(=O)O)[C@H]21`, the z-score in assay [1] was 0.492 (inactive); in assay [3] it was 0.175 (inactive). For the same compound, the mean signal in [2] is 245 (inactive). Moreover, the log fold change Tl+ flux in the assay with F380Y/beta1 is -0.03 (inactive); with F380Y/beta2Delta, -0.0757 (inactive); in the assay on F380Y/beta4, 0.0119 (inactive); in assay [4], 0.00396 (inactive); in the assay with R275C, -0.0381 (inactive); with R275C/beta1 it was -0.014 (inactive). In addition, the figures for the log fold change Tl+ flux in the assay with R275C/beta2Delta, in the assay on R275C/beta4 and with R275C/Slo1WT/beta2 were 0.0137 (inactive), -0.0312 (inactive) and -0.0454 (inactive), respectively.

For `CCCN(CCC)S(=O)(=O)c1ccc(C(=O)O)cc1`, in assay [6], the inhibition was found to be 2.2%. The same compound gave a score in assay [7] of 0.68. The rescue above control in assay [8] was 9.13. Further, in assay [9], the cytochrome c release ratio is 1.07. In assay [10], this compound registered an inhibition of aggregation of 52.4%. Moreover, the glutamate uptake change in [11] is -14.7%. For the same compound, the aggregation suppression score in assay [12] is 0.579. Further, in assay [5], the survival was 6.25 (inactive). Besides, the mean signal in assay [2] is 252 (inactive). The z-score in [3] is 0.145 (inactive). The log fold change Tl+ flux in the assay on F380Y/beta1 was -0.02 (inactive); in the assay on F380Y/beta2Delta it was -0.000486 (inactive); with F380Y/beta4, -0.0299 (inactive); in [4], 0.021 (inactive); with R275C, -0.00526 (inactive); in the assay with R275C/beta1, -0.0021 (inactive). In addition, the log fold change Tl+ flux in the assay with R275C/beta2Delta is -0.000317 (inactive); in the assay on R275C/beta4 it was -0.0261 (inactive); in the assay on R275C/Slo1WT/beta2, 0.0366 (inactive).

As a reminder, the inhibition is the relative decrease from the control value, in per cent.
